Experimental data: PubChem BioAssay (NCI)
“And” between values parts separate entries of the source, which are not always exact repeats. Equal values may be shown once. The panel holds about 83,000 compounds, 20% with a hit somewhere; the sample as a whole holds those more often.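 Interpretation: 100, growth as untreated; towards 0, rising growth inhibition; 0, no net growth; 0 to -100, cell death. Compounds scoring below 10 were considered active.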 The source made the active and inactive calls.

Columns and labels:
Test in all cases: NCI-60 one-dose screen, 48 h (100 = growth as untreated, 0 = no growth, -100 = all killed)
Details in all cases: 10 µM unless noted
T-47D breast = system: T-47D breast
BT-549 breast = system: BT-549 breast
MDA-MB-435 melanoma = system: MDA-MB-435 melanoma
SW-620 colon = system: SW-620 colon
MCF7 breast = system: MCF7 breast
HCT-116 colon = system: HCT-116 colon
HCC-2998 colon = system: HCC-2998 colon
KM12 colon = system: KM12 colon

Measured: growth

O=C(O)CC1CCN(c2ccc3nnc(Cl)n3n2)CC1
inactive: T-47D breast 96.8% | BT-549 breast 101% | MDA-MB-435 melanoma 105% | SW-620 colon 102% | MCF7 breast 91.2% | HCT-116 colon 103% | HCC-2998 colon 107% | KM12 colon 98.1%

Nc1ncc(-c2ccc3ncnc(NCc4ccccc4)c3c2)cn1
inactive: T-47D breast 15% | BT-549 breast 34.5% | MDA-MB-435 melanoma 65.1% | SW-620 colon 73.7% | MCF7 breast 19.3% | HCT-116 colon 66.5% | HCC-2998 colon 59.8% | KM12 colon 72.1%

Cc1cc2nc(C(Cl)Cl)nc(-c3ccc(S(=O)(=O)N(C)C)cc3)n2n1
inactive: T-47D breast 69.8% | BT-549 breast 38.5% | MDA-MB-435 melanoma 47% | SW-620 colon 18.2% | MCF7 breast 62.1% | HCT-116 colon 18.2% | HCC-2998 colon 47.6% | KM12 colon 39.1%

COc1ccc([C@H]2C(=O)N(c3cc(OC)c(OC)c(OC)c3)[C@@H]2c2ccc(OC)c(O)c2)cc1
active: BT-549 breast -28.2% | MDA-MB-435 melanoma -6.94% | HCT-116 colon 6.05%
inactive: T-47D breast 90.5% | SW-620 colon 23.3% | MCF7 breast 14% | HCC-2998 colon 13.3% | KM12 colon 12.4%

COc1ccc(NC2=C(Br)C(=O)C(C)=C(C)C2=O)cc1OC
inactive: BT-549 breast 112% | MDA-MB-435 melanoma 102% | SW-620 colon 107% | MCF7 breast 72.1% | HCT-116 colon 90.7% | HCC-2998 colon 102% | KM12 colon 59.2%
active: T-47D breast -8.45%

CN1CC[C@@H]2[C@@]3(C)CC[C@H](O)C(C)(C)[C@@H]3CC[C@@]2(C)[C@]2(C)CC[C@@]3(CO)CCC(C)(C)C[C@@H]3C12 (some centres not stated)
inactive: T-47D breast 79.8% | BT-549 breast 96.7% | MDA-MB-435 melanoma 95.7% | SW-620 colon 90.2% | MCF7 breast 77% | HCT-116 colon 77.9% | HCC-2998 colon 27.5% | KM12 colon 96.2%

CNc1sc(S(=O)(=O)NC)nc1S(=O)(=O)c1ccc(C)cc1
inactive: T-47D breast 93.5% | BT-549 breast 99.5% | MDA-MB-435 melanoma 105% | SW-620 colon 109% | MCF7 breast 87.6% | HCT-116 colon 100% | HCC-2998 colon 103% | KM12 colon 103%

CNC(=O)c1cc(-c2ccc(NC(=S)Nc3cccc(C(F)(F)F)c3)cc2)nc2cccnc12
inactive: T-47D breast 102% | BT-549 breast 104% | MDA-MB-435 melanoma 95.9% | SW-620 colon 96.8% | MCF7 breast 80.3% | HCT-116 colon 103% | HCC-2998 colon 116% | KM12 colon 98.8%

CC(O)c1cccc(/C(N)=N/C(N)=N/c2nc3ccccc3s2)c1 (configuration not stated)
inactive: T-47D breast 83.6% | BT-549 breast 117% | MDA-MB-435 melanoma 98% | SW-620 colon 98.2% | MCF7 breast 90.5% | HCT-116 colon 70.1% | HCC-2998 colon 118% | KM12 colon 83.2%

Nc1ccc(Nc2ncnc3sc4c(c23)CCN(Cc2ccccc2)C4)cc1
inactive: T-47D breast 102% | BT-549 breast 101% | MDA-MB-435 melanoma 102% | SW-620 colon 99.7% | MCF7 breast 84.5% | HCT-116 colon 96.9% | HCC-2998 colon 105% | KM12 colon 104%

CC(C)=CCC[C@](C)(O)[C@H]1CC[C@]2(C)[C@@H]1CC[C@@H]1[C@@]3(C)CC[C@H](N)C(C)(C)[C@@H]3CC[C@]12C
inactive: T-47D breast 107% | BT-549 breast 98.8% | MDA-MB-435 melanoma 94.2% | HCC-2998 colon 63.3% | KM12 colon 48.9%
active: SW-620 colon 8.73% | MCF7 breast 3.07% | HCT-116 colon -28.2%

CCCNNC(=O)c1ccc(-c2ccc(NC(=O)CCCCCCC(=O)N[C@H](C(=O)N3C[C@H](O)C[C@H]3C(=O)N[C@@H](C)c3ccc(-c4scnc4C)cc3)C(C)(C)C)cc2)cc1
inactive: BT-549 breast 50.5% | SW-620 colon 12.1% | MCF7 breast 12% | HCC-2998 colon 19.4% | KM12 colon 26.7%
active: T-47D breast 9.23% | MDA-MB-435 melanoma 8.72% | HCT-116 colon 7.95%

Cc1[nH]c(C(=O)Nc2ccc(C(N)=O)cc2N2CCOC(C)C2)c(Cl)c1Cl (configuration not stated)
inactive: T-47D breast 83% | BT-549 breast 98.3% | MDA-MB-435 melanoma 96.1% | SW-620 colon 109% | MCF7 breast 93% | HCT-116 colon 92% | HCC-2998 colon 105% | KM12 colon 104%

CCOC(=O)c1cnc2c(-c3ccc(Cl)c(Cl)c3)cnn2c1
inactive: T-47D breast 86.2% | BT-549 breast 26.5% | SW-620 colon 42.3% | MCF7 breast 82.8% | HCT-116 colon 62.7% | HCC-2998 colon 85% | KM12 colon 57.5%
active: MDA-MB-435 melanoma -20.3%

Cc1nc(N)sc1-c1csc(Nc2ccc(C(F)(F)F)cc2)n1
active: T-47D breast -0.894% | BT-549 breast -12%
inactive: MDA-MB-435 melanoma 37.8% | SW-620 colon 20.6% | MCF7 breast 17.3% | HCT-116 colon 20.6% | HCC-2998 colon 21% | KM12 colon 10.4%

Cc1ccsc1[C@H]1c2[nH]c3ccccc3c2C[C@H]2C(=O)N(CCCCCCC(=O)NO)CC(=O)N12
inactive: T-47D breast 57.6% | BT-549 breast 106% | MDA-MB-435 melanoma 90.6% | SW-620 colon 82.5% | MCF7 breast 50.1% | HCT-116 colon 68.1% | HCC-2998 colon 88.1% | KM12 colon 81.1%

O=C(Nc1cccc(Cl)c1)Nc1nc2cc([N+](=O)[O-])ccc2o1
inactive: T-47D breast 15.4% | BT-549 breast 67.1% | MDA-MB-435 melanoma 40.9% | SW-620 colon 22.3% | MCF7 breast 36.8% | HCT-116 colon 26.8% | HCC-2998 colon 39% | KM12 colon 26.5%

C/C=C/CC(C)C(O)[C@H](NC(=O)[C@@H]1CCCN1C(=O)[C@](C)(CC)NC(=O)CCCCCCCCC)C(=O)N[C@@](C)(CC)C(=O)N[C@@H](CCC(N)=O)C(=O)N[C@H](CCC(N)=O)C(=O)NC(C)(C)C(=O)NC(C)(C)C(=O)N[C@@H](CCC(N)=O)C(=O)N[C@H](CC(C)C)C(=O)N[C@H](CO)CC(C)C (some centres not stated)
70.6% (inactive) and -7.45% (active): HCT-116 colon
active: BT-549 breast -72.4%
32.6% (inactive) and -57.5% (active): HCC-2998 colon
17.4% (inactive) and -95.1% (active): MDA-MB-435 melanoma
inactive: SW-620 colon 83.1% and 14.5%
61.9% (inactive) and -23.3% (active): T-47D breast
21.6% (inactive) and -65% (active): KM12 colon
51.9% (inactive) and -62.3% (active): MCF7 breast

C#Cc1cc(OC)c(C(=O)Nc2ccc(F)cc2C(=O)Nc2cccc(S(=O)(=O)C(F)(F)F)c2)cn1
inactive: T-47D breast 23.4% | MDA-MB-435 melanoma 10.2% | MCF7 breast 13.1%
active: BT-549 breast 1.8% | SW-620 colon 5.83% | HCT-116 colon 3.82% | KM12 colon 4.44%

CN1CCN(c2ccc(Nc3nc(NCCNS(=O)(=O)c4ccc(Cl)cc4)c4sccc4n3)cc2)CC1
inactive: T-47D breast 84.3% | BT-549 breast 111% | MDA-MB-435 melanoma 95.4% | SW-620 colon 94.7% | MCF7 breast 83.2% | HCT-116 colon 58.5% | HCC-2998 colon 108% | KM12 colon 93.7%

CCCCSC1=C(Cl)CN(c2ccc(Cl)cc2)C1=O
inactive: T-47D breast 72.7% | BT-549 breast 112% | MDA-MB-435 melanoma 107% | SW-620 colon 104% | MCF7 breast 26.2% | HCT-116 colon 93.4% | KM12 colon 98.7%

C#CCn1cc(/C=N/Nc2nc(-c3ccc(Br)cc3)cs2)c2ccccc21
inactive: T-47D breast 76.4% | BT-549 breast 111% | MDA-MB-435 melanoma 106% | SW-620 colon 98.7% | MCF7 breast 64.1% | HCT-116 colon 85.4% | KM12 colon 104%

COc1ccc(/C=N/NC(=O)CSc2nc(-c3cnccn3)cc(-c3cccs3)c2C#N)cc1OC
inactive: T-47D breast 93.9% | BT-549 breast 38% | MDA-MB-435 melanoma 78.9% | SW-620 colon 60.8% | MCF7 breast 53.7% | HCT-116 colon 55.4% | KM12 colon 51.4%

CN1CCN(Cc2ccc(NC(=O)c3cncc(C#Cc4cnc5ccc(N)nn45)c3)cc2C(F)(F)F)CC1
active: SW-620 colon 0.667% | MCF7 breast -19.7% | HCT-116 colon 1.19% | KM12 colon 3.48%
inactive: T-47D breast 60.5% | BT-549 breast 38.7% | MDA-MB-435 melanoma 40.5%

CC(=O)c1c([Si](C)(C)C)c2cc(C#N)ccn2c1C(=O)c1ccc(Br)cc1
inactive: T-47D breast 73.8% | BT-549 breast 97.5% | MDA-MB-435 melanoma 92.5% | SW-620 colon 87.2% | MCF7 breast 82.5% | HCT-116 colon 56% | HCC-2998 colon 89.9% | KM12 colon 88.3%

CN1CCN(c2ccc(Nc3nc(NCCNS(=O)(=O)c4ccc5ccccc5c4)c4sccc4n3)cc2)CC1
inactive: T-47D breast 55.2% | BT-549 breast 86.7% | MDA-MB-435 melanoma 53.7% | SW-620 colon 35.2% | MCF7 breast 32.9% | HCT-116 colon 14.7% | KM12 colon 86.7%

COc1ccc(-c2cnc(NC(=O)CCCCCCNC(=O)C(O)(O)C(F)(F)F)s2)cc1
active: T-47D breast 0.87% | BT-549 breast -11.9% | MDA-MB-435 melanoma 5.55% | SW-620 colon 0.251% | MCF7 breast 7.73% | HCT-116 colon -9.91% | KM12 colon -47.8%

COC(=O)c1ccc(NC2=C(Cl)C(=O)c3nc(C)ccc3C2=O)cc1
inactive: T-47D breast 31.2% | BT-549 breast 99% | MDA-MB-435 melanoma 60.6% | SW-620 colon 18.3% | MCF7 breast 30.5% | HCT-116 colon 43.1% | HCC-2998 colon 102% | KM12 colon 50.3%
